Compounds with a hit are over-represented: about 9.4% of the library has one in this group of screens.
SARS PLpro yeast – inhibitors of SARS-CoV papain-like protease in yeast; S. cerevisiae expressing SARS-CoV PLpro, growth rescue; Potency, µM (doses to about 32.9 µM), for inactives: at the top dose activity, positive = growth rescue, usual class: activators; actives 0.19% (n = 330,000); AID 485353; calls by dose curve; note: 0% is about no effect; nearly all actives have a fitted effect of over 55% in size
AMA1-RON2 inh – inhibitors of Plasmodium falciparum AMA1-RON2 interaction. AlphaScreen AMA1-biotinylated RON2 peptide binding. Potency, µM (top dose mostly 58.2 µM), inactives show top-dose activity change, negative = inhibition, hits mostly inhibitors. actives 0.2% (n = 360,000). AID 720542;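 note: 0% = vehicle wells and -100% = peptide control; nearly all actives have a fitted effect of over 45% in size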
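AMA1 (3D7) with his tag at 25 nM final met compounds first, then biotinylated RON2 peptide at 25 nM; detection used donor plus acceptor beads, 10 µg/mL apiece, read by AlphaScreen after 30 min at room temperature.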
Pf growth 48h – inhibits P. falciparum growth in the first generation, 48 h | P. falciparum luciferase growth in erythrocytes, 48 h | Potency, µM (series often up to 28.7 µM), without a hit: at the top dose activity change, negative = inhibition, most hits filed as inhibitors | actives 5.9% (n = 310,000); note: % is set by controls: 0 for no effect and ±100 for the full control effect
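Firefly luciferase activity from engineered P. falciparum reports growth; inhibitors lower the luminescent signal. Cultures contained 2% hematocrit erythrocytes at 0.1% final parasitemia.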
Pf growth 96h – inhibits malaria parasite growth, 96 h; P. falciparum luciferase reporter growth, 96 h; Potency, µM (series often up to 28.7 µM), inactives show top-dose activity change, negative = inhibition, most hits filed as inhibitors; actives 6.9% (n = 320,000); note: % is set by controls: 0 for no effect and ±100 for the full control effect
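Two-generation exposure (96 h) targets delayed-death phenotype. Reporter parasites carrying integrated firefly luciferase, in red cells at 2% hematocrit and 0.05% parasitemia final, kept at 37 C, 5% CO2; luminescence loss indicates inhibition.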
* marks the source's active call; other numbers are inactive results; u = inconclusive; x = no result given. Unless noted, calls come from the whole dose curve; as a rule, active = well fitted curve in the direction sought with a large enough effect; inconclusive = small, poorly fitted or top-dose-only effect, or another doubt; inactive = no such curve, though single readings can be large; an effect the other way counts as inactive or inconclusive. Potency is the fitted concentration of half-maximal effect.

SMILES | SARS PLpro yeast | AMA1-RON2 inh | Pf growth 48h | Pf growth 96h
Cc1ccc(C)c(S(=O)(=O)N2CCN(C(=O)CCCc3c[nH]c4ccccc34)CC2)c1 | x | -21% | 15µM* | u
NC(=O)c1ccc(Cc2ncc(C(F)(F)F)cc2Cl)s1 | 0% | -4% | -22% | 5.2µM*
O=C(Cc1ccc(NC2=NC3CS(=O)(=O)CC3S2)cc1)NCc1ccc(Cl)cc1 (centres undefined) | -4% | 8% | 16% | u
Cn1c(C(=O)O)c(C=O)c2ccccc21 | -1% | 6% | 5% | 10µM*
O=C(N/N=C/c1cc(Br)c(O)c(Br)c1)C1CC1 | -2% | 9% | 7% | 40%
O=C(Nc1ccc2c(c1)OCO2)C1CCCN(S(=O)(=O)Cc2ccccc2)C1 (centres undefined) | 4% | -18% | -4% | x
O=C(c1ccc([N+](=O)[O-])o1)N1CCCCCC1 | -12% | -5% | x | x
FC(F)(F)c1cc(CO[C@@H]2CCCN[C@@H]2c2ccccc2)cc(C(F)(F)F)c1 | x | 3% | 12µM* | u
Cc1ccc(-n2nnnc2CN2CCCCC2)cc1 | 0% | -10% | -13% | 2.1µM*
O=C(Nc1ccccc1)Nc1ccc(-n2ccc(C(F)(F)F)n2)cc1 | -1% | -4% | u | 3.3µM*
Nc1nc2ccc(C(=O)N3CCCCC3)cc2s1 | -1% | 20% | 12% | 4.1µM*
COc1ccc(N(C)S(=O)(=O)c2cccc(C(=O)OCC(=O)N3CC(C)CC(C)C3)c2)cc1 (centres undefined) | -3% | -11% | x | x
CCOc1ccc(C(=O)Nc2ccc(N3CCN(S(C)(=O)=O)CC3)cc2)cc1[N+](=O)[O-] | 0% | 0% | -4% | 9.3µM*
c1ccc(CN2CCC(CNc3ncnc4ccccc34)C2)cc1 (centres undefined) | x | -2% | x | x
COc1cccc(-n2c(SCc3c(C)noc3C)nnc2-c2cccc(S(=O)(=O)N(C)C)c2)c1 | -3% | -9% | 12µM* | u
COc1ccccc1NC(=O)CN1C(=O)COc2ccc(C)cc21 | 0% | 16% | -14% | -21%
Cc1ccc2cc(CN(CC3CCCO3)S(=O)(=O)c3cccc4nsnc34)c(=O)[nH]c2c1 (centres undefined) | 2% | 4% | 9.3µM* | -1%
Oc1cccc(CCC2CCCCN2Cc2cn[nH]c2-c2ccc3c(c2)OCO3)c1 (centres undefined) | -1% | 1% | -20% | u
Cc1ccc(NC(=O)CSc2ncnc3ccccc23)cc1S(=O)(=O)N1CCOCC1 | 0% | -7% | 12µM* | u
CCN(CC)CCNC(=O)c1c(C)[nH]c(/C=C2\C(=O)Nc3ccc(F)cc32)c1C | x | x | 2.1µM* | 2.7µM*
O=C(CSc1nnc(CNC(=O)c2ccco2)o1)Nc1ccc(F)cc1 | -2% | -4% | 8% | 10µM*
COc1ccc(S(=O)(=O)CCC(=O)NCCc2cccc(C)c2)cc1 | 10% | 1% | x | u
Clc1ccc(C[n+]2cc(-c3ccccc3)n3c2CCCCC3)c(Cl)c1 | 0% | -7% | 0.74µM* | 2.6µM*
COCCN1C(=O)N[C@@H](c2ccc(Br)cc2)C(C(=O)OC)=C1C | -14% | x | -22% | u
CCc1nn(C(C)C(=O)NCCN2CCN(c3cccc(C)c3C)CC2)c(=O)c2cc3occc3n12 (centres undefined) | 1% | -8% | 0% | 0%
SMILES | SARS PLpro yeast | AMA1-RON2 inh | Pf growth 48h | Pf growth 96h
CC1CN(c2ncc(/C=N/NC(=O)c3ccccc3O)s2)CC(C)O1 (centres undefined) | 13% | 72% | u | u
COc1ccc(OC)c(Nc2ncnc3sccc23)c1 | -4% | 7% | -20% | 29%
CCOC(=O)Cc1csc(NC(=O)CSc2ncnc3c2cnn3-c2ccccc2Cl)n1 | -14% | -5% | 7.4µM* | x
COc1cccc(C(=O)CN2CCC(NC(=O)NC3CCCCC3)CC2)c1 | 1% | 5% | 2% | 15µM*
CC(Sc1nnc(CN2CCCC2)n1Cc1ccccc1)C(=O)Nc1ccc(F)cc1 (centres undefined) | 2% | 11% | -11% | u
N#CC1=C(SCC(=O)Nc2ccccc2)NC(=O)CC1c1ccc(O)cc1 (centres undefined) | 0% | -6% | x | 5.9µM*
O=C(NC1CCN(C(=S)Nc2ccccc2Cl)CC1)C1CCCCC1 | 8% | -9% | -16% | 4%
Cc1ccccc1OCCn1ccnc1 | -2% | -2% | 8% | u

Assay outcomes as filed in PubChem.
